Source: PubChem BioAssay (NCI)
Compounds without any hit were thinned out: in the full panel of roughly 79,000, 15% have a hit. Calls of active or inactive are those of the source. Cut-off read from the data, not from the text of the source: active = growth inhibition above about 70%; inactive = the rest.

Assays:
[1] = NCI Yeast Anticancer Drug Screen. Data for the rad52 strain (AID 147);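 note: 0% = growth of vehicle-treated control cultures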; settings: S. cerevisiae rad52 mutant growth inhibition, hits give high values
In short: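 Yeast strain carrying a DNA damage repair alteration was exposed to test compounds. Growth inhibition was measured relative to vehicle-treated controls.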

[2] = NCI Yeast Anticancer Drug Screen. Data for the wt1 strain (AID 149);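 note: 0% = growth of vehicle-treated wt1 cultures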; settings: S. cerevisiae wt1 strain (SPY 50644) growth inhibition, hits give high values
In short: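 Measured: growth of wt1 yeast under compound versus vehicle treatment, reported as inhibition.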

[3] = NCI Yeast Anticancer Drug Screen. Data for the rad50EPP+ strain (AID 151);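 note: 0% = growth of vehicle-treated control cultures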; settings: S. cerevisiae rad50 mutant strain, hits give high values
In short: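 Yeast strain carrying rad50 alteration (rad50EPP+) exposed to compounds; growth inhibition measured relative to vehicle-treated controls.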

[4] = NCI Yeast Anticancer Drug Screen. Data for the mgt1 strain (AID 153); settings: S. cerevisiae mgt1 mutant growth inhibition, hits give high values
In short: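 Yeast mgt1 strain (DNA repair/cell-cycle alteration panel) exposed to compounds; growth inhibition measured relative to vehicle-treated controls.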

[5] = NCI Yeast Anticancer Drug Screen. Data for the rad50 strain (AID 155);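 note: 0% = growth of vehicle-only cultures of the same strain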; settings: S. cerevisiae rad50 strain growth inhibition, hits give high values
In short: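 Growth of the mutant yeast was measured after compound exposure and referenced to vehicle-treated cultures.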

[6] = NCI Yeast Anticancer Drug Screen. Data for the mec2-1 strain (AID 157); settings: S. cerevisiae mec2-1 strain, hits give high values
In short: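 mec2-1 yeast strain, carrying an alteration in DNA damage repair or cell cycle control, was exposed to compounds; growth inhibition was measured relative to vehicle-treated controls.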

[7] = NCI Yeast Anticancer Drug Screen. Data for the rad14 strain (AID 159);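 note: 0% = growth of vehicle-treated control cultures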; settings: S. cerevisiae rad14 strain growth inhibition, hits give high values
In short: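 Here, inhibition of yeast growth was measured after compound exposure, using a strain with a genetic defect in DNA damage repair and vehicle-treated cultures as the reference.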

[8] = NCI Yeast Anticancer Drug Screen. Data for the sgs1 mgt1 strain (AID 161);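 note: 0% = growth of cultures given vehicle only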; settings: S. cerevisiae sgs1 mgt1 strain, hits give high values
In short: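 Percent growth inhibition was derived by comparing compound-exposed mutant yeast with vehicle-exposed cultures. The strain carries alterations in DNA damage repair.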

[9] = NCI Yeast Anticancer Drug Screen. Data for the CLN2oe strain (AID 163);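 note: 0% = growth of vehicle-only control cultures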; settings: S. cerevisiae CLN2oe strain, hits give high values
In short: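 Yeast cells carrying a defined cell-cycle control alteration were exposed to test compounds. Growth inhibition was scored against vehicle-treated control cultures.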

[10] = NCI Yeast Anticancer Drug Screen. Data for the cln2 rad14 strain (AID 165);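 note: 0% = growth equal to vehicle treated cultures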; settings: S. cerevisiae cln2 rad14 strain, hits give high values
In short: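 Yeast carrying cln2 and rad14 alterations (cell cycle control and DNA damage repair) were exposed to compounds. Growth inhibition was measured against vehicle-treated controls.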

[11] = NCI Yeast Anticancer Drug Screen. Data for the bub3 strain (AID 167); settings: S. cerevisiae bub3 mutant strain, hits give high values
In short: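 Whole-cell yeast assay. The mutant strain was incubated with compounds, and growth inhibition was determined by comparison with vehicle-treated cells.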

[12] = NCI Yeast Anticancer Drug Screen. Data for the wt2 strain (AID 169);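 note: 0% = growth of vehicle-treated yeast cultures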; settings: S. cerevisiae wt2 strain growth inhibition, hits give high values
In short: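 Yeast cells were exposed to test compounds, and growth inhibition was measured relative to vehicle-treated controls.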

[13] = NCI Yeast Anticancer Drug Screen. Data for the mlh1 strain (AID 171);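 note: 0% = growth of vehicle-treated control cultures of the same strain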; settings: S. cerevisiae mlh1 strain growth inhibition, hits give high values
In short: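 Yeast carrying a defined genetic alteration in DNA damage repair or cell cycle control were exposed to test compounds. Growth inhibition was measured relative to vehicle-treated controls.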

[14] = NCI Yeast Anticancer Drug Screen. Data for the mlh1 rad18 strain (AID 175); settings: S. cerevisiae mlh1 rad18 strain growth inhibition, hits give high values
In short: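 Growth inhibition of the yeast strain was measured after compound exposure and expressed relative to vehicle-treated controls. The strain carries defined defects in DNA damage repair.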

[15] = NCI Yeast Anticancer Drug Screen. Data for the rad18 strain (AID 177); settings: S. cerevisiae rad18 mutant growth inhibition, hits give high values
In short: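 Yeast carrying a defined DNA damage repair alteration were exposed to compounds. Growth inhibition was expressed relative to vehicle-treated controls.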

[16] = at 5.0 µM (retest, dose inferred, filed as 0.5)
[17] = at 50.0 µM (retest, dose inferred, filed as 5.0)

Measured: growth inhibition

COC1C=COC2(C)Oc3c(C)c(O)c4c(c3C2=O)/C(=N/C2CCC(O)OC2C)C=C(NC(=O)/C(C)=C\C(=O)C2CC2C(O)C(C)C(O)C(C)C(OC(C)=O)C1C)C4=O (stereo unspecified)
active: [1]; at 100.0 µM 92% | [4]; at 100.0 µM 80% | [5]; at 100.0 µM 90% | [6]; at 100.0 µM 92% | [7]; at 100.0 µM 87% | [10]; at 50.0 µM 81.4% | [11]; at 100.0 µM 91% | [12]; at 100.0 µM 94% | [13]; at 100.0 µM 73%
inactive: [1]; at 1.2 µM 0% | [1]; at 3.7 µM -2% | [1]; at 11.0 µM -4% | [1]; at 33.0 µM 17% | [2]; at 1.2 µM 0% | [2]; at 3.7 µM 0% | [2]; at 11.0 µM 1% | [2]; at 33.0 µM -1% | [2]; at 100.0 µM 11% | [3]; at 1.2 µM -2% | [3]; at 3.7 µM -10% | [3]; at 11.0 µM -14% | [3]; at 33.0 µM -7% | [3]; at 100.0 µM -6% | [4]; at 1.2 µM 0% | [4]; at 3.7 µM -4% | [4]; at 11.0 µM -1% | [4]; at 33.0 µM 29% | [5]; at 1.2 µM -2% | [5]; at 3.7 µM -3% | [5]; [16] -16% | [5]; at 11.0 µM -2% | [5]; at 33.0 µM 10% | [5]; [17] 37% | [5]; at 50.0 µM 9.3% | [6]; at 1.2 µM 0% | [6]; at 3.7 µM 0% | [6]; [16] 2% | [6]; at 11.0 µM -6% | [6]; at 33.0 µM 1% | [6]; [17] 27% | [6]; at 50.0 µM 30.6% | [7]; at 1.2 µM -4% | [7]; at 3.7 µM -4% | [7]; at 11.0 µM -3% | [7]; at 33.0 µM 16% | [8]; [16] -6% | [8]; [17] 56% | [8]; at 50.0 µM 33.5% | [9]; at 1.2 µM -11% | [9]; at 3.7 µM -11% | [9]; at 11.0 µM -8% | [9]; at 33.0 µM 3% | [9]; at 100.0 µM 53% | [10]; [16] 15% | [10]; [17] 57% | [11]; at 1.2 µM -6% | [11]; at 3.7 µM -6% | [11]; [16] -19% | [11]; at 11.0 µM -2% | [11]; at 33.0 µM -5% | [11]; [17] 7% | [11]; at 50.0 µM 23.4% | [12]; at 1.2 µM -1% | [12]; at 3.7 µM 1% | [12]; at 11.0 µM 0% | [12]; at 33.0 µM 28% | [13]; at 1.2 µM 3% | [13]; at 3.7 µM 1% | [13]; at 11.0 µM -1% | [13]; at 33.0 µM 28% | [14]; [16] -7% | [14]; [17] 48% | [14]; at 50.0 µM 17.9%

S=C(Nc1ccc(Cl)cc1)SC1CCCCC1
active: [1]; at 33.0 µM 96% | [1]; at 100.0 µM 98% | [2]; at 33.0 µM 98% | [2]; at 100.0 µM 98% | [3]; at 33.0 µM 98% | [3]; at 100.0 µM 98% | [4]; at 33.0 µM 98% | [4]; at 100.0 µM 99% | [5]; at 11.0 µM 96% | [5]; at 33.0 µM 99% | [5]; at 50.0 µM 83.2% | [5]; at 100.0 µM 99% | [6]; at 11.0 µM 93% | [6]; at 33.0 µM 99% | [6]; at 50.0 µM 85.5% | [6]; at 100.0 µM 96% | [7]; at 33.0 µM 97% | [7]; at 100.0 µM 97% | [8]; [17] 79% | [8]; at 50.0 µM 86.5% | [9]; at 33.0 µM 96% | [9]; at 100.0 µM 99% | [10]; at 50.0 µM 87.7% | [11]; at 33.0 µM 93% | [11]; at 50.0 µM 83% | [11]; at 100.0 µM 98% | [12]; at 11.0 µM 78% | [12]; at 33.0 µM 99% | [12]; at 100.0 µM 98% | [13]; at 33.0 µM 98% | [13]; at 100.0 µM 99% | [14]; [17] 91% | [14]; at 50.0 µM 91.8% | [15]; at 33.0 µM 97% | [15]; at 100.0 µM 98%
inactive: [1]; at 1.2 µM 6% | [1]; at 3.7 µM 24% | [1]; at 11.0 µM 34% | [2]; at 1.2 µM 7% | [2]; at 3.7 µM 0% | [2]; at 11.0 µM 47% | [3]; at 1.2 µM 7% | [3]; at 3.7 µM 22% | [3]; at 11.0 µM 61% | [4]; at 1.2 µM 16% | [4]; at 3.7 µM 40% | [4]; at 11.0 µM 33% | [5]; at 1.2 µM -4% | [5]; at 3.7 µM 9% | [5]; [16] 12% | [5]; [17] 65% | [6]; at 1.2 µM -17% | [6]; at 3.7 µM 7% | [6]; [16] 1% | [6]; [17] 40% | [7]; at 1.2 µM -24% | [7]; at 3.7 µM -20% | [7]; at 11.0 µM 27% | [8]; [16] 18% | [9]; at 1.2 µM -2% | [9]; at 3.7 µM -7% | [9]; at 11.0 µM 43% | [10]; [16] -6% | [10]; [17] 31% | [11]; at 1.2 µM -18% | [11]; at 3.7 µM -36% | [11]; [16] 17% | [11]; at 11.0 µM 25% | [11]; [17] 51% | [12]; at 1.2 µM -35% | [12]; at 3.7 µM -22% | [13]; at 1.2 µM 4% | [13]; at 3.7 µM 19% | [13]; at 11.0 µM 50% | [14]; [16] -2% | [15]; at 1.2 µM -8% | [15]; at 3.7 µM -7% | [15]; at 11.0 µM 48%
